# Results: PubChem BioAssay (NCI)
# Compounds without any hit were thinned out: in the full panel of roughly 83,000, 20% have a hit.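 Method: cells in 96-well plates; compound added at one concentration; 48 h incubation; percent growth measured; values under 10 scored active.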 A number with no mark means an inactive call. Activity calls are given as the source filed them.
# Tests used:
# Experiment in all cases: NCI-60 one-dose screen, 48 h (100 = growth as untreated, 0 = no growth, -100 = all killed)
# Details in all cases: 10 µM unless noted
# SR leukemia = test system: SR leukemia
# RPMI-8226 leukemia = test system: RPMI-8226 leukemia
# OVCAR-8 ovarian = test system: OVCAR-8 ovarian
# OVCAR-5 ovarian = test system: OVCAR-5 ovarian
# OVCAR-4 ovarian = test system: OVCAR-4 ovarian
# SK-OV-3 ovarian = test system: SK-OV-3 ovarian
# IGROV1 ovarian = test system: IGROV1 ovarian
# OVCAR-3 ovarian = test system: OVCAR-3 ovarian
# HS 578T breast = test system: HS 578T breast
# NCI/ADR-RES ovarian = test system: NCI/ADR-RES ovarian
# T-47D breast = test system: T-47D breast
# BT-549 breast = test system: BT-549 breast
# MDA-MB-435 melanoma = test system: MDA-MB-435 melanoma
# SW-620 colon = test system: SW-620 colon
# MCF7 breast = test system: MCF7 breast
# HCT-116 colon = test system: HCT-116 colon
# HCC-2998 colon = test system: HCC-2998 colon
# KM12 colon = test system: KM12 colon
Compound,growth (SR leukemia),growth (RPMI-8226 leukemia),growth (OVCAR-8 ovarian),growth (OVCAR-5 ovarian),growth (OVCAR-4 ovarian),growth (SK-OV-3 ovarian),growth (IGROV1 ovarian),growth (OVCAR-3 ovarian),growth (HS 578T breast),growth (NCI/ADR-RES ovarian),growth (T-47D breast),growth (BT-549 breast),growth (MDA-MB-435 melanoma),growth (SW-620 colon),growth (MCF7 breast),growth (HCT-116 colon),growth (HCC-2998 colon),growth (KM12 colon)
Brc1c(-c2ccncc2)nc2n1CCS2,52.9%,60.2%,94.6%,102%,109%,116%,0.69% (active),97.6%,117%,107%,100%,105%,94%,105%,110%,85%,116%,116%
CCOC(=O)C1C(=O)C(=O)N(C(C)C)C1C(=O)OCC (stereo not given),108%,106%,91.4%,92.9%,106%,109%,110%,108%,96.5%,106%,105%,119%,104%,103%,99.8%,110%,104%,98.9%
O=C1/C(=C\c2cn(-c3nc(N4CCOCC4)nc(N4CCOCC4)n3)c3ccccc23)c2ccccc2N1c1c(Cl)cccc1Cl,27.4%,60.1%,76.1%,52.1%,65.1%,7.66% (active),36.2%,69.6%,27.9%,72.4%,45.5%,39.1%,83.5%,84.5%,50.6%,71.6%,75.5%,–
COC(=O)[C@H](Cc1cn(C)cn1)NC(=O)[C@H](Cc1c[nH]c2ccccc12)NC(=O)Nc1cc(C(F)(F)F)cc(C(F)(F)F)c1,-42.8% [100 µM] (active),-38.4% [100 µM] (active),-78.5% [100 µM] (active),-73.6% [100 µM] (active),-50.7% [100 µM] (active),-89.9% [100 µM] (active),-46.2% [100 µM] (active),-95.7% [100 µM] (active),10.4% [100 µM],69.7% [100 µM],-72.2% [100 µM] (active),-88.6% [100 µM] (active),-88.5% [100 µM] (active),-38.1% [100 µM] (active),-58.6% [100 µM] (active),-89.1% [100 µM] (active),-96.8% [100 µM] (active),-86.6% [100 µM] (active)
CCCCN(CCCC)CC(O)CN(CC)CC (stereo not given),97%,97.4%,104%,95.3%,97%,99%,100%,113%,120%,105%,97.6%,96.1%,92.2%,99.3%,96%,97%,102%,108%
CC1(C)C(O)NC(Cl)=C(C#N)C1(C#N)C#N (stereo not given),119%,110%,103%,83%,107%,108%,-10.9% (active),229%,114%,103%,106%,104%,113%,102%,107%,101%,90.4%,112%
CC1=NN(c2cccc(Cl)c2)C(=O)/C1=C\c1cn(-c2nc(N3CCOCC3)nc(N3CCOCC3)n2)c2ccccc12,100%,98.3%,107%,103%,105%,109%,106%,106%,104%,103%,99.8%,103%,100%,110%,98.9%,94.9%,104%,107%
Cn1cnc2nc[nH]c2c1=S,89.6%,101%,105%,94.8%,108%,105%,113%,115%,102%,101%,96%,98.6%,109%,99.8%,94.2%,106%,102%,105%
CC(C)OC(=O)Nn1cnc2ccccc21,-48% (active),98.6%,111%,96.7%,126%,114%,23.8%,111%,114%,110%,114%,116%,110%,111%,120%,87.4%,105%,114%
CCCCCCCCCCC1OC(C)CC(C)O1 (stereo not given),71.6%,99.6%,99.5%,99.2%,111%,103%,109%,98.3%,101%,105%,88.7%,101%,107%,103%,98.6%,97.3%,101%,103%
CCCCCCNC(=O)Oc1ccc(/C(=C(/C)Cc2ccc(OC)cc2)c2ccc(OCCN3CCCCC3)cc2)cc1,-0.659% (active),76.5%,81.2%,90.5%,81%,88.8%,95.1%,93.9%,80%,86.3%,42%,92.5%,91.5%,84.6%,30.6%,63.7%,94.9%,85.6%
Cc1ccc2c(O)c(O)cc(NC(C)CCCN)c2n1 (stereo not given),89.5%,75%,30.7%,87.4%,6.99% (active),102%,86.3%,10.8%,80.8%,91.3%,63.3%,91.1%,114%,73.2%,13.3%,34.7%,60.4%,109%
COC1NC(Cl)=C(C#N)C(C#N)(C#N)C1(C)C (stereo not given),98.7%,127%,107%,31.6%,111%,113%,-21.4% (active),123%,104%,120%,112%,97%,124%,95.9%,124%,108%,113%,111%
COc1ccc(Cn2cc3c(c2-c2ccc(O)cc2)CCc2cnoc2-3)cc1,11.5%,26.6%,34.9%,41.2%,48.4%,12%,19.7%,-14.7% (active),5.28% (active),-1.58% (active),50%,44.4%,-39.4% (active),22.5%,14.7%,11.1%,-21.1% (active),11.8%
COC(=O)C(N)CC(C)C (stereo not given),86.4%,99.2%,101%,108%,111%,111%,115%,109%,111%,106%,92%,97.9%,106%,103%,98.3%,93.5%,111%,93.8%
CC[C@H](Nc1ncnc2nc[nH]c12)c1nc2cccc(NCc3ccc(C(=O)NO)o3)c2c(=O)n1-c1ccccc1,76.2%,94.9%,99.2%,98.3%,97.3%,110%,106%,97.6%,84.7%,101%,80.8%,86%,105%,107%,91.4%,96.9%,104%,103%
N#CCc1ncc(-c2ccc(C(F)(F)F)cc2)c(NC2CCCCCC2)n1,-23.8% [100 µM] (active),-32% [100 µM] (active),26% [100 µM],50.2% [100 µM],42.5% [100 µM],74.9% [100 µM],44.9% [100 µM],-19% [100 µM] (active),52.7% [100 µM],28.3% [100 µM],20.7% [100 µM],9.45% [100 µM] (active),0.369% [100 µM] (active),19% [100 µM],18.4% [100 µM],8.09% [100 µM] (active),38.1% [100 µM],8.14% [100 µM] (active)
